Bioassay records: PubChem BioAssay, National Center for Advancing Translational Sciences (NCATS)
Rab9 prom act: qHTS Assay for Rab9 Promoter Activators | Huh7 Rab9 promoter-luciferase reporter, luminescence, 24 h | Potency, µM (highest dose often 9.22 µM), usual class: activators | hit rate 2.8% among 320,000 | AID 485297, 2010; further: nearly all actives have a fitted effect of over 60% in size
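Huh7 cells stably carrying Rab9 promoter–luciferase reporter, plated 1500 cells/well, compound added after 2 h and incubated 24 h at 37 °C; luciferase luminescence then read after 10 min with detection reagent.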
SMN2 splice up: qHTS Assay for Enhancers of SMN2 Splice Variant Expression; HEK293 SMN2-luciferase splicing reporter, luminescence, 30-36 h; Potency, µM (top dose mostly 46.1 µM), most hits filed as activators; hit rate 2.8% among 210,000; AID 1458, 2008; further: nearly all actives have a fitted effect of over 55% in size
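HEK293 cells carry an SMN2 […]–luciferase reporter in which exon 7 inclusion puts luciferase in frame. Cells were plated 10-12 h before compound addition, then incubated 30-36 h at 37C. ONE-Glo luminescence was read; sodium butyrate at 4.5 mM final served as control.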
NPC1 prom act: qHTS Assay for NPC1 Promoter Activators | Huh7 NPC1 promoter luciferase reporter, 24 h | Potency, µM (series often up to 9.22 µM), usual class: activators | hit rate 2.4% among 320,000; further: nearly all actives have a fitted effect of over 60% in size
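NPC1 promoter–luciferase Huh7 cells; 24 h compound; luminescence.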
ELG1 genotox: qHTS screen for small molecules that induce genotoxicity in human embryonic kidney (HEK293T) cells expressing luciferase-tagged ELG1 | HEK293T ELG1-luciferase reporter, luminescence, 16 h | Potency, µM (doses to about 46 µM), most hits filed as activators | hit rate 1.3% among 330,000 | AID 504466, 2011; further: nearly all actives have a fitted effect of over 60% in size
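Cells (2,000/well) expressing the ELG1-luciferase fusion are dosed by pin tool and kept 16 hr at 37 °C, 5% CO2. Signal comes from ONE-Glo luciferase reagent after 30 min at room temperature.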
uPA generation: qHTS for Inhibitors of Cell Surface uPA Generation | cell surface uPA generation assay, qHTS | Potency, µM (highest dose often 38.3 µM), usual class: inhibitors | hit rate 0.31% among 330,000 | AID 540303, 2011; active means well fitted inhibition curve with a large enough effect; inconclusive means small, poorly fitted or top-dose-only effect; inactive means no such curve, though single readings can be large or run the other way; tested in mouse RAW 264.7 cells; further: nearly all actives have a fitted effect of over 55% in size
FLuc counter: qHTS profiling assay for firefly luciferase inhibitor/activator using purifed enzyme and Km concentrations of substrates (counterscreen for miR-21 project) | Luciferin 4-monooxygenase (Photinus pyralis), P08659 | purified FLuc, Km substrates, luminescence inhibition | Potency, µM (doses to about 57.5 µM), usual class: inhibitors | hit rate 6.9% among 360,000; further: nearly all actives have a fitted effect of over 55% in size
Target sequence (P08659 whole entry, looked up): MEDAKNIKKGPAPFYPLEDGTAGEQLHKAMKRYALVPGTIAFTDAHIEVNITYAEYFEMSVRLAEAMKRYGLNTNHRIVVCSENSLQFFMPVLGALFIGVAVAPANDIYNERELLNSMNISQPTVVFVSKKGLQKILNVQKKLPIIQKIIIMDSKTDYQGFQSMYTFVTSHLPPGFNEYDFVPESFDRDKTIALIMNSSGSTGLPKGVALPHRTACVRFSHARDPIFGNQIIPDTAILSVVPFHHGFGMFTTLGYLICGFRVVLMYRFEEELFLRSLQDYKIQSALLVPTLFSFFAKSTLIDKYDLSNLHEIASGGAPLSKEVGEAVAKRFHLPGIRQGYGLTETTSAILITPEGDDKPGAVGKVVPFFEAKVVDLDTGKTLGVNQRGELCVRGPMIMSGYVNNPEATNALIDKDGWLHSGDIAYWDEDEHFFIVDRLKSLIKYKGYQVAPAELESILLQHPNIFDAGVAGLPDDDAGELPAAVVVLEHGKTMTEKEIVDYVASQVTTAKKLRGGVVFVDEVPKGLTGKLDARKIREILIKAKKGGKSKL
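Purified P. pyralis luciferase (10nM final) with 10uM D-luciferin and 10uM ATP (Km levels) in 50mM Tris acetate pH 7.5, 10mM Mg acetate, 0.01% Tween-20, 0.05% BSA; qHTS 6-point titration, ~60 µM downward; luminescence read.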
A number is an active result; . = inactive; ? = inconclusive; / = no result shown; [ ] = another dose, or the depositor's remark. In the library only some 7.3% were active in any assay of this set; here they are far more common. Unless noted, the call rests on the fitted dose curve; in most records, active means well fitted curve in the direction sought with a large enough effect; inconclusive means small, poorly fitted or top-dose-only effect, or another doubt; inactive means no such curve, though single readings can be large; an effect the other way counts as inactive or inconclusive.

SMILES | Rab9 prom act | SMN2 splice up | NPC1 prom act | ELG1 genotox | uPA generation | FLuc counter
Cn1c(SCC(=O)Nc2ccc(N3CCOCC3)cc2)nnc1-c1ccccc1 | . | . | . | . | . | 17µM
Cc1nn(-c2ccccc2)c(C)c1CN | . | / | . | . | / | .
O=C(Nc1sc2c(c1C(=O)NCCCO)CCCC2)c1ccccc1 | . | / | . | . | . | .
CC(C)/C=C1\CC/C(=C\c2cccnc2)C1=O | . | . | . | . | . | 17µM
CCCNC(=S)NNC(=O)c1cc(C2CC2)nc2ccccc12 | . | / | . | . | . | 21µM
COc1cc(C)c2c(=O)cc(-c3ccccc3)oc2c1 | / | 11µM | / | / | / | /
CCOc1ccccc1N1CCN(C(=O)c2csc(C)c2CC)CC1 | . | . | . | . | . | .
O=C(Nc1c(Cl)cccc1Cl)c1cc(-c2ccco2)on1 | . | / | . | . | . | ?
CN(CC(=O)Nc1ccc(OC(F)(F)F)cc1)S(=O)(=O)c1cnc[nH]1 | . | / | . | . | . | .
CCOc1cc(/C=C2\CCn3c2nc2cc(Cl)ccc2c3=O)ccc1O | . | / | . | . | . | .
Cc1ccc(C(=O)Nc2sc(C)c(-c3ccccc3)c2C(N)=O)cc1[N+](=O)[O-] | . | . | . | 2.9µM | . | 3.4µM
O=C(/C=C/c1ccccc1)c1ccc(NC2=NCCCS2)cc1 | ? | . | ? | ? | . | 4.3µM
O=C(Oc1cccc2cccnc12)c1ccc2c(c1)OCCO2 | . | . | . | . | . | .[2.3 µM]
CCCNC(=O)COC(=O)c1cc(C)nc2ccccc12 | . | . | . | . | . | .
COc1ccc(CCNc2oc(/C=C/c3cc(OC)c(OC)c(OC)c3)nc2C#N)cc1OC | / | . | / | / | / | .
C/C(CC(=O)Nc1ccc(Cl)c(C(F)(F)F)c1)=N\NC(=O)c1ccccc1O | . | .[1.84 µM] | . | . | . | 17µM
O=C(Nc1ccc2oc(-c3ccccc3)nc2c1)c1cccs1 | 2.51µM | 3.16µM | 3.98µM | ? | . | 3.79µM
COc1ccc(/C=C/C(=O)c2ccc[nH]2)c(OC)c1OC | ? | ? | ? | ? | . | 8.5µM
CCOC(=O)c1cc(-c2ccccc2)sc1N | ? | ? | . | . | . | 21µM
Cc1cc(/C=C(\C#N)C(=O)N2CCOCC2)c(C)n1C1CCCC1 | 0.316µM | / | 0.501µM | 1.64µM | ? | 1.07µM
NNc1ccc(Cl)c(C(=O)O)c1 | 1.26µM | / | 1.26µM | ? | . | 12µM
COc1cc(C(=O)Nc2ccccc2OCc2cc(=O)n3cc(C)sc3n2)cc(OC)c1OC | / | . | / | / | / | .
CN(C)c1ccc(C(=S)Nc2ccccc2)cc1 | 1µM | . | 2.8µM | ? | . | 1.5µM
O=c1c2ccccc2sn1-c1ccc(S(=O)(=O)N2CCCC2)cc1 | . | . | . | . | . | 4.78µM
CCN(CC)c1nc2ccccc2nc1C(=O)Nc1ccc(C(C)=O)cc1 | / | / | / | / | / | .
SMILES | Rab9 prom act | SMN2 splice up | NPC1 prom act | ELG1 genotox | uPA generation | FLuc counter
Cc1cc(O)c(C(=O)/C=C/c2ccccc2)c(=O)o1 | . | / | . | . | . | 19µM
O=C1Cc2c([nH]c3ccc(Br)cc23)-c2ccccc2N1 | 0.37µM | 11µM | 0.52µM | / | . | /
C=C(C)CSc1nc2c(cc1C#N)CCC2 | . | . | . | . | . | .
COc1ccc(CN(C(=O)Cc2coc3ccc(C)cc23)C2CCS(=O)(=O)C2)cc1 (configuration not stated) | / | . | / | / | / | .
O=C(O)CN1C(=O)/C(=C\C(Br)=C\c2ccccc2)SC1=S | . | / | . | ? | . | 9.53µM
CC(Sc1nncn1C)C(=O)Nc1nnc(-c2ccccc2)s1 (configuration not stated) | ? | 14µM | ? | 16µM | . | 15µM
COc1ccccc1/C=C/C(=O)NC(=S)Nc1ccccn1 | . | / | ? | 23µM | . | 11µM
O=[N+]([O-])c1ccc(N/N=C/c2c[nH]c3ccccc23)cc1 | . | . | . | . | . | ?
Cc1ccc(C)c(OCC(=O)Nc2ccc3c(c2)OCO3)c1C | . | ? | . | . | . | ?
COc1cccc(C(=O)Nc2cccc(OCC(=O)c3ccccc3)c2)c1 | . | . | . | . | . | 12µM
O=c1c2cc(-c3ccccc3)sc2ncn1/N=C/c1ccco1 | 3.5µM | . | ? | ? | . | 8.5µM
CCc1ccc(CNc2ccc(N3CCN(C(C)=O)CC3)cc2)cc1 | . | / | . | . | . | .[2.3 µM]
COc1ccc(-n2ncc3c(NCc4cccs4)ncnc32)cc1 | 1.12µM | ? | 2.51µM | ? | . | 9.53µM
O=C(NNC1=NS(=O)(=O)c2ccccc21)c1cccc([N+](=O)[O-])c1 | . | / | . | . | . | 12µM
CCN(CC)C(=O)Cn1nnc2sc(-c3ccccc3)cc2c1=O | / | . | / | / | / | .
COc1ccccc1NC(=S)NNC(=O)c1ccccc1 | / | / | / | / | . | /
Cc1ccc(-c2cc(-c3coc4ccccc4c3=O)c3c(n2)-c2ccccc2OC3)cc1 | / | . | / | / | / | .
Cc1ccc(NC(=S)NC(=O)/C=C/c2ccco2)c(O)c1 | . | . | . | . | . | ?
Cc1nc2ccc(NC(=O)c3ccc(Br)o3)cc2s1 | 2.51µM | 11.2µM | 2.82µM | . | . | 15.1µM
O=C(COC(=O)COc1ccc(Cl)cc1Cl)NC1CCCCCC1 | . | / | . | . | . | .
C/C(CC(=O)Nc1ccc(Cl)cc1Cl)=N\NC(=O)c1cnccn1 | . | / | . | . | . | .
Cn1c(SCC(=O)Nc2ccc(N3CCOCC3)cc2)nnc1-c1ccccc1F | . | / | . | . | . | 17µM
Cc1cc(/C=C2/C(=O)N(C)C(=S)N2C)c(C)n1C1CC1 | 2µM | 13µM | 2.8µM | 18µM | . | 3µM
COc1nc(Oc2ccc(=O)n(-c3ccccc3)n2)nc(N(C)C)n1 | / | . | / | / | / | .
Nc1c(C(=O)Nc2ccccc2)nnn1-c1ccc2c(c1)OCCO2 | 0.1µM | / | 0.22µM | 0.18µM | . | 0.85µM
SMILES | Rab9 prom act | SMN2 splice up | NPC1 prom act | ELG1 genotox | uPA generation | FLuc counter
Cc1ccc2sc(-c3ccc(N)cc3)nc2c1 | / | 0.631µM | / | / | / | 0.169µM
CCn1c(C)cc(/C=C2/SC(=O)N(CC(=O)N3CCCC3)C2=O)c1C | . | / | . | . | . | 21µM
Cc1cccc(C(=O)N2CCc3cc(CNC(=O)CCc4ccccc4)ccc32)c1 | / | / | / | / | / | .
COc1cccc(C(=O)Nc2sc(C(C)C)cc2C(N)=O)c1OC | . | / | . | . | . | 21µM
O=C(CSc1n[nH]c(-c2ccccc2)n1)N1CCOCC1 | . | / | . | . | . | ?
CCc1ccc(N2C(=O)CSC23C(=O)N(Cc2cccc(OC)c2)c2ccccc23)cc1 (configuration not stated) | / | / | / | / | / | .
COc1ccc(-n2ncc3c(N4CCC(C(N)=O)CC4)ncnc32)cc1 | 2.8µM | . | 3.5µM | . | . | 15µM
